Data: the supplement of paper PMC10849652
Of roughly 7,900 targets only a part is listed; those with a hit were picked by preference. About 0.6% of all pairs of compound and target were hits.

Columns and labels:
Test in all cases: log2 fold change, soluble protein after heating vs DMSO (PISA); higher = thermal stabilisation; K562 cells, 10 uM, 30 min; active = over 0.2 and 3.5 SD of the protein, either way, in both replicates (recomputed)
[1] = compound: Cc1ccc(NC(=O)c2ccc(CN3CC[C@H](N(C)C)C3)c(C(F)(F)F)c2)cc1Nc1nccc(-c2cncnc2)n1 [bafetinib]
Procedure, shortened: (§1)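 K562 cells (2×10^6 cells/mL) were treated with 10 μM compound for 30 min, and aliquots were heated for 3 min over 48°C-58°C. Pooled aliquots were extracted in PBS with 0.5% NP-40 at 4°C, and the supernatant after 21,000xg for 90 min was measured by TMTpro 16plex LC-MS/MS with channel sums equalised. Reported thermal stability, relative to control samples and from duplicates, is a log2 fold change.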

[2] = compound: Cc1cccc(CC(=O)N2CCc3c2ccc(-c2cn(C)c4ncnc(N)c24)c3F)n1
Procedure, shortened: as §1

[3] = compound: Cc1cn(-c2cc(NC(=O)c3ccc(C)c(Nc4nccc(-c5cccnc5)n4)c3)cc(C(F)(F)F)c2)cn1 [nilotinib]
Procedure, shortened: as §1

[4] = compound: Cc1nc(Nc2n[nH]c3c2CN(C(=O)N[C@H](CN(C)C)c2ccccc2)C3(C)C)c2sccc2n1
Procedure, shortened: as §1

[5] = compound: Cc1nc(Nc2ncc(C(=O)Nc3c(C)cccc3Cl)s2)cc(N2CCN(CCO)CC2)n1 [dasatinib]
Procedure, shortened: as §1

[6] = compound: Cc1ncc(-c2ccnc(Nc3ccc(S(C)(=O)=O)cc3)n2)n1C(C)C
Procedure, shortened: as §1

[7] = compound: Cn1cc(-c2ccc3c(c2)CCN3C(=O)Cc2cccc(C(F)(F)F)c2)c2c(N)ncnc21
Procedure, shortened: as §1

[8] = compound: Cn1cc(-c2ccc3nnc(C(F)(F)c4ccc5ncccc5c4)n3n2)cn1
Procedure, shortened: as §1

[9] = compound: Cn1cncc1[C@@](N)(c1ccc(Cl)cc1)c1ccc2c(c1)c(-c1cccc(Cl)c1)cc(=O)n2C [tipifarnib]
Procedure, shortened: as §1

[10] = compound: FC(F)(F)c1ccc(/C=C/c2nc(COc3ccc(CCCCn4ccnn4)cc3)co2)cc1 [mubritinib]
Procedure, shortened: as §1

Measured: log2 fold change

MTHFS (UniProt P49914)
UniProt P49914, sequence (P49914 whole entry, looked up): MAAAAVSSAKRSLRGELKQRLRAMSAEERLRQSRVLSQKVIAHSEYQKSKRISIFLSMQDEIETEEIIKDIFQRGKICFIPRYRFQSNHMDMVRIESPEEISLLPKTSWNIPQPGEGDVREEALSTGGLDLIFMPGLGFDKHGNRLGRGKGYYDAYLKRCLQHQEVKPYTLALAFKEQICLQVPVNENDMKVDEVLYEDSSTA
inactive: [1] 0.074 | [2] 0.014 | [3] 0.154 | [4] 0.045 | [5] -0.094 | [6] 0.003 | [7] 0.032 | [8] -0.008 | [9] 0.001 | [10] 0.045

NOLC1 isoform 2 (UniProt Q14978)
active: [6] -0.376
inactive: [1] 0.105 | [2] -0.031 | [3] 0.1 | [4] -0.1 | [5] 0.145 | [7] -0.013 | [8] 0.02 | [9] 0.027 | [10] -0.031

NIPSNAP2 (UniProt O75323)
UniProt O75323, sequence (O75323 whole entry, looked up): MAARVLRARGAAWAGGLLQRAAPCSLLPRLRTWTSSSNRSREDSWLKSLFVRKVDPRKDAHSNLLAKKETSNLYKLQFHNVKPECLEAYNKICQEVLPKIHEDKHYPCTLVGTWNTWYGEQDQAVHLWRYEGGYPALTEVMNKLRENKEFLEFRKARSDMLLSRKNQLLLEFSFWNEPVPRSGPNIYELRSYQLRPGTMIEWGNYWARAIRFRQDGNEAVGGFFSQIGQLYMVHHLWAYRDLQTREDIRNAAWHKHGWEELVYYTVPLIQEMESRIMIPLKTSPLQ
inactive: [1] 0.02 | [2] -0.012 | [3] 0.082 | [4] -0.003 | [5] 0.05 | [6] -0.033 | [7] 0.185 | [8] 0.025 | [9] -0.058 | [10] 0.041

NDUFS7 (UniProt O75251)
UniProt O75251, sequence (O75251 whole entry, looked up): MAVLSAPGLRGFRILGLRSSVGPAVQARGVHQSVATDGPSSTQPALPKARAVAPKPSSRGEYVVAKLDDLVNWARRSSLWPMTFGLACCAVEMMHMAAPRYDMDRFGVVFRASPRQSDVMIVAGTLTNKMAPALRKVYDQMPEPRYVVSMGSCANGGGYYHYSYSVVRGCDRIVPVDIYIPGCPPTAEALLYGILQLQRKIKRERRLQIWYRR
inactive: [1] -0.047 | [2] 0.06 | [3] -0.03 | [4] 0.021 | [5] 0.01 | [6] -0.007 | [7] 0.034 | [8] 0.036 | [9] -0.035 | [10] 0.095

NMT1 (UniProt P30419)
inactive: [1] 0.064 | [2] -0.026 | [3] 0.049 | [4] 0.06 | [5] -0.012 | [6] -0.003 | [7] 0.026 | [8] -0.001 | [9] -0.026 | [10] 0.076

PACS1 (UniProt Q6VY07)
inactive: [1] 0.008 | [2] 0.02 | [3] 0.051 | [4] 0.038 | [5] 0.018 | [6] -0.018 | [7] -0.006 | [8] -0.098 | [9] -0.002 | [10] -0.021

ORC3 isoform 2 (UniProt Q9UBD5)
inactive: [1] -0.032 | [2] 0.099 | [3] -0.262 | [4] -0.254 | [5] -0.298 | [6] -0.118 | [7] 0.067 | [8] 0.109 | [9] 0.086 | [10] 0.029

MRPS17 (UniProt Q9Y2R5)
inactive: [1] 0.264 | [2] -0.01 | [3] -0.314 | [4] 0.067 | [5] -0.122 | [6] -0.012 | [7] -0.052 | [8] 0.035 | [9] -0.088 | [10] 0.179

NISCH (UniProt Q9Y2I1)
UniProt Q9Y2I1, sequence (Q9Y2I1 whole entry, looked up): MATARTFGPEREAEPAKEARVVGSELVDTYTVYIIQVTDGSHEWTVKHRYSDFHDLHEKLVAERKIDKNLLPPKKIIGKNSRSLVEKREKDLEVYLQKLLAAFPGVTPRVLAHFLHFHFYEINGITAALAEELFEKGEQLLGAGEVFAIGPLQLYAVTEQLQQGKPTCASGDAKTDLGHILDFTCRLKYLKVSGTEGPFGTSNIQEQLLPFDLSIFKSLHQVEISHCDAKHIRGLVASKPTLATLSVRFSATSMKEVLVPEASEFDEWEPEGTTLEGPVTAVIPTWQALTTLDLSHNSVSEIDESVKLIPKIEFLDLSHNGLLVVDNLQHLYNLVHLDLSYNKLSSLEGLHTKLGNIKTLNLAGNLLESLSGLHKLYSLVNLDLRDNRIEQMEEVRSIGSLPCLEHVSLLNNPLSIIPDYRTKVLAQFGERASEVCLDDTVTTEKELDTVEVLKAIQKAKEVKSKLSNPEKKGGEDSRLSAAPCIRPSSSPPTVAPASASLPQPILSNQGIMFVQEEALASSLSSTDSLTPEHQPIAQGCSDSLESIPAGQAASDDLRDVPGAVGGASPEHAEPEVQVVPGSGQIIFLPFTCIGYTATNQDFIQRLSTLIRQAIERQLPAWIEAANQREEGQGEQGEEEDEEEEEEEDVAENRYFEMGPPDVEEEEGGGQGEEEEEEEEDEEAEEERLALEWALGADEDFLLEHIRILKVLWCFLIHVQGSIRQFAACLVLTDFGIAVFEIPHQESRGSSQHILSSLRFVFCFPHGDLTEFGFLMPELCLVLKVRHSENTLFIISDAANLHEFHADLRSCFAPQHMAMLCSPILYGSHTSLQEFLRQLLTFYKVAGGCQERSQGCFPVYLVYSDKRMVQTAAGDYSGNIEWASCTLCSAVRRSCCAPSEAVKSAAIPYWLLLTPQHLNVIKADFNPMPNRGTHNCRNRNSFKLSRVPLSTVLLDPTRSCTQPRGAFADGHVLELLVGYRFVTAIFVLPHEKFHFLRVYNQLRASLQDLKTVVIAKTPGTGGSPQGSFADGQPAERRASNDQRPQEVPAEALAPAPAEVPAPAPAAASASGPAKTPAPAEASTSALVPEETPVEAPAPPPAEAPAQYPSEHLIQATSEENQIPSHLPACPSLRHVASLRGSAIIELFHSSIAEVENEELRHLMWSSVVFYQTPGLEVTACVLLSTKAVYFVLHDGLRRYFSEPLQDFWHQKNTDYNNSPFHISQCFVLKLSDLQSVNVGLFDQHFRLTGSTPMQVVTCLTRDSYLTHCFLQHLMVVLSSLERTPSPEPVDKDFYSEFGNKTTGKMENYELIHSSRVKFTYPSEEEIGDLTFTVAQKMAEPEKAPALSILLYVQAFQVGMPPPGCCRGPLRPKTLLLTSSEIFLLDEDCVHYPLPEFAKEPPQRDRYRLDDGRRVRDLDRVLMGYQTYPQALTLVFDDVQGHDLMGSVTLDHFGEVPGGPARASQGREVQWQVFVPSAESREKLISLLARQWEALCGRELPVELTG
inactive: [1] -0.053 | [2] 0.053 | [3] -0.138 | [4] -0.158 | [5] -0.233 | [6] -0.324 | [7] -0.002 | [8] -0.02 | [9] -0.03 | [10] -0.009

MSH6 (UniProt P52701)
inactive: [1] -0.019 | [2] 0.101 | [3] -0.116 | [4] -0.179 | [5] -0.325 | [6] -0.1 | [7] 0.139 | [8] 0.167 | [9] -0.174 | [10] 0

NRDC isoform 2 (UniProt O43847)
inactive: [1] 0.022 | [2] 0.072 | [3] -0.019 | [4] -0.023 | [5] -0.133 | [6] 0.011 | [7] -0.01 | [8] -0.044 | [9] -0.129 | [10] 0.088

NDUFS8 (UniProt O00217)
inactive: [1] -0.055 | [2] 0.047 | [3] -0.036 | [4] -0.002 | [5] -0.1 | [6] -0.047 | [7] 0.1 | [8] 0.055 | [9] -0.053 | [10] 0.111

NA, A0A0B4J2A0
inactive: [1] -0.066 | [2] 0.024 | [3] 0.035 | [4] -0.024 | [5] -0.111 | [6] 0.006 | [7] 0.025 | [8] -0.015 | [9] 0.007 | [10] -0.011

MRPS6 (UniProt P82932)
inactive: [1] 0.062 | [2] 0.159 | [3] -0.146 | [4] 0.062 | [5] -0.02 | [6] -0.009 | [7] 0.007 | [8] 0.148 | [9] -0.106 | [10] 0.112

NUP98 (UniProt P52948)
inactive: [1] -0.008 | [2] 0.018 | [3] -0.034 | [4] -0.062 | [5] -0.077 | [6] -0.044 | [7] -0.026 | [8] -0.075 | [9] 0.005 | [10] 0

MRPS18B (UniProt Q9Y676)
inactive: [1] 0.125 | [2] 0.055 | [3] -0.154 | [4] 0.098 | [5] -0.024 | [6] -0.342 | [7] 0.005 | [8] 0.081 | [9] -0.059 | [10] 0.172

MYLK (UniProt Q15746)
active: [1] 0.827 | [3] 0.856 | [5] 0.65
inactive: [2] -0.063 | [4] 0.147 | [6] 0.136 | [7] -0.107 | [8] -0.128 | [9] 0.047 | [10] 0

NUDCD2 (UniProt Q8WVJ2)
UniProt Q8WVJ2, sequence (Q8WVJ2 whole entry, looked up): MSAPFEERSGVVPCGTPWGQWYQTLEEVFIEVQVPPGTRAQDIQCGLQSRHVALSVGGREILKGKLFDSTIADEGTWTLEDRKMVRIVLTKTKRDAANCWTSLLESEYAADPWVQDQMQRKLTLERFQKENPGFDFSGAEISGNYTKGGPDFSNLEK
inactive: [1] 0.017 | [2] 0.033 | [3] -0.119 | [4] -0.216 | [5] -0.171 | [6] -0.026 | [7] 0.02 | [8] 0.066 | [9] -0.1 | [10] 0.077

MORF4L2 (UniProt Q15014)
inactive: [1] 0.026 | [2] -0.055 | [3] 0.009 | [4] 0.01 | [5] 0.045 | [6] -0.005 | [7] -0.087 | [8] -0.131 | [9] 0.059 | [10] -0.076

MRPS24 (UniProt Q96EL2)
inactive: [1] 0.283 | [2] 0.183 | [3] -0.195 | [4] 0.057 | [5] -0.024 | [6] 0.028 | [7] -0.141 | [8] 0.008 | [9] -0.035 | [10] 0.186

MT-ND4 (UniProt P03905)
inactive: [1] -0.016 | [2] -0.118 | [3] 0.006 | [4] -0.033 | [5] -0.009 | [6] -0.003 | [7] -0.004 | [8] -0.045 | [9] 0.173 | [10] 0.05

NUP160 (UniProt Q12769)
inactive: [1] -0.127 | [2] 0.043 | [3] -0.078 | [4] -0.136 | [5] -0.045 | [6] -0.06 | [7] -0.025 | [8] -0.034 | [9] -0.042 | [10] -0.042

MINK1 (UniProt Q8N4C8)
UniProt Q8N4C8, sequence (Q8N4C8 whole entry, looked up): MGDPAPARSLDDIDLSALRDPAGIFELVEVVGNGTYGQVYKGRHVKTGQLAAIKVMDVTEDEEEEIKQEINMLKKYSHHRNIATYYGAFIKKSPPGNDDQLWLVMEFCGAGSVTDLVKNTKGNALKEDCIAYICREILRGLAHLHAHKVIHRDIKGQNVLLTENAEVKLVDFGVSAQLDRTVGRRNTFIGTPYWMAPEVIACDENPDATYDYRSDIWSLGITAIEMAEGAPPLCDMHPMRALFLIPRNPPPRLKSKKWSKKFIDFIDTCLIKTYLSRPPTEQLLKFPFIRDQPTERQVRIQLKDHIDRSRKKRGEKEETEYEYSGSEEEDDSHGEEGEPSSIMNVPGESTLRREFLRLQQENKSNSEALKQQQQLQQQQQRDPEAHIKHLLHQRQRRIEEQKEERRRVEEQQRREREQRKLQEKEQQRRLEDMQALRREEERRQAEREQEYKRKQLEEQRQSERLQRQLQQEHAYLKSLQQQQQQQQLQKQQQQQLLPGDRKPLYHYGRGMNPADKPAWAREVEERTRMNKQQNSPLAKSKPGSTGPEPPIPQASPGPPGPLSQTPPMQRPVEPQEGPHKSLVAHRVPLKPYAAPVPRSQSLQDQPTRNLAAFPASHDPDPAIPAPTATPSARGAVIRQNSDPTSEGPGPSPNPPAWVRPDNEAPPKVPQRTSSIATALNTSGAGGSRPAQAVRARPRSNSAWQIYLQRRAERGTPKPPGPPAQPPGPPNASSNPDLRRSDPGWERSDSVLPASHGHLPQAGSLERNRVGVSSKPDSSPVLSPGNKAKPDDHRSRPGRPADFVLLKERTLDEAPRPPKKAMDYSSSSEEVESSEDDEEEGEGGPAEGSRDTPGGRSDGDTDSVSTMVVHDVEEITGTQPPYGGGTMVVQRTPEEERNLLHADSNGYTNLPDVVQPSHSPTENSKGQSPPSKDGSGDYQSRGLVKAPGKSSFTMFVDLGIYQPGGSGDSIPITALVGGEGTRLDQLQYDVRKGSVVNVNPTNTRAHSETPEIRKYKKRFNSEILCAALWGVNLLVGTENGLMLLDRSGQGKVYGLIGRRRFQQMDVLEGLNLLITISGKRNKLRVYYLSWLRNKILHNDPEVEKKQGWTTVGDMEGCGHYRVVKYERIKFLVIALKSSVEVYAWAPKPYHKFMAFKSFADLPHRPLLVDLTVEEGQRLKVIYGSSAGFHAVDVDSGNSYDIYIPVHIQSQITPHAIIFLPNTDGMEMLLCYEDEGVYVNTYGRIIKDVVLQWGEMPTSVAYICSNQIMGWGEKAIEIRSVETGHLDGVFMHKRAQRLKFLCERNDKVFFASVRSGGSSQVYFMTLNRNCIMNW
active: [5] -0.222
inactive: [1] -0.031 | [2] -0.04 | [3] -0.025 | [4] -0.062 | [6] -0.09 | [7] 0.02 | [8] -0.042 | [9] 0.018 | [10] 0.014

PAFAH1B3 (UniProt Q15102)
UniProt Q15102, sequence (Q15102 whole entry, looked up): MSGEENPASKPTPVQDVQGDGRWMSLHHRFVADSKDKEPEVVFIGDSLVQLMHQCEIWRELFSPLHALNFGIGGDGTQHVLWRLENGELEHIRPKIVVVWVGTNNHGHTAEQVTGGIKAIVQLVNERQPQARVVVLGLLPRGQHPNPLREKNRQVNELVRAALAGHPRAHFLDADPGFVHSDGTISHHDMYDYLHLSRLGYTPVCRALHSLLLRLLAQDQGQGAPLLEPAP
inactive: [1] 0.003 | [2] 0.058 | [3] 0.008 | [4] -0.031 | [5] -0.065 | [6] -0.011 | [7] 0.192 | [8] 0.039 | [9] -0.163 | [10] 0.075

OGFR (UniProt Q9NZT2)
active: [10] 0.328
inactive: [1] -0.041 | [2] 0.114 | [3] -0.024 | [4] -0.093 | [5] -0.114 | [6] -0.008 | [7] 0.036 | [8] -0.002 | [9] 0.025

NOP2 isoform 4 (UniProt P46087)
UniProt P46087, sequence (P46087 whole entry, looked up): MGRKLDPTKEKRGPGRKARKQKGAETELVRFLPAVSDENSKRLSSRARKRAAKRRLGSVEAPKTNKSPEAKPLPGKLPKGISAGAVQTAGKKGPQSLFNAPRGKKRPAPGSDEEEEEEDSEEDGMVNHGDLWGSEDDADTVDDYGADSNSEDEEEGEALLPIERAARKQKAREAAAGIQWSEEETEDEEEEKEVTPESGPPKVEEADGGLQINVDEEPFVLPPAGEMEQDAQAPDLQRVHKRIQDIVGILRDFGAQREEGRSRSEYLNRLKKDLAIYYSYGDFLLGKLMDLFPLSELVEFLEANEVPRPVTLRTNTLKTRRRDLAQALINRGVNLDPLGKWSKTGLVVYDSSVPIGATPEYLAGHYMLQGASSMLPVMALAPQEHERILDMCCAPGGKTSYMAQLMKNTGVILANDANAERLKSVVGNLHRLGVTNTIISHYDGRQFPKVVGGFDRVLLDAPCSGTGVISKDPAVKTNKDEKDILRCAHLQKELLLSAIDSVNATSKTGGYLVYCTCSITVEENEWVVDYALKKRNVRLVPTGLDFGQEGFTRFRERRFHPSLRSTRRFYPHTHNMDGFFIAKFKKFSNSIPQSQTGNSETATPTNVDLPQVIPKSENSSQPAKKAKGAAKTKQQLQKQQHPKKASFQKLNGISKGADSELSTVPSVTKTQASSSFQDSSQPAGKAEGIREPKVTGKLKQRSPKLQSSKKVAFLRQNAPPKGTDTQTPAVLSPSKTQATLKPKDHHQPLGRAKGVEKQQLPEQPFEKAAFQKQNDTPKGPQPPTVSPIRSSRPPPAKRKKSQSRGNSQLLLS
inactive: [1] 0.274 | [2] -0.065 | [3] 0.111 | [4] 0.066 | [5] 0.344 | [6] 0.096 | [7] -0.568 | [8] -0.319 | [9] 0.214 | [10] -0.304

MRPS25 (UniProt P82663)
inactive: [1] 0.125 | [2] 0.158 | [3] -0.144 | [4] -0.043 | [5] -0.105 | [6] 0.044 | [7] 0.037 | [8] 0 | [9] -0.077 | [10] 0.069

MRPS2 (UniProt Q9Y399)
inactive: [1] 0.191 | [2] 0.175 | [3] -0.119 | [4] 0.019 | [5] -0.026 | [6] -0.062 | [7] 0.043 | [8] 0.035 | [9] -0.074 | [10] 0.14

MRPS33 (UniProt Q9Y291)
inactive: [1] 0.123 | [2] 0.125 | [3] -0.129 | [4] 0.064 | [5] 0.031 | [6] -0.04 | [7] -0.033 | [8] 0.028 | [9] -0.003 | [10] 0.106

NME1 isoform 2 (UniProt P15531)
UniProt P15531, sequence (P15531 whole entry, looked up): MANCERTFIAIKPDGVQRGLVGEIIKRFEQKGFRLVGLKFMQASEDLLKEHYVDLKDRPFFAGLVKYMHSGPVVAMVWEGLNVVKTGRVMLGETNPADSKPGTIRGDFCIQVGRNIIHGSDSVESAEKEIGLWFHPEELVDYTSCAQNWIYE
inactive: [1] 0.011 | [2] -0.175 | [3] -0.115 | [4] 0.182 | [5] -0.286 | [6] -0.003 | [7] 0.088 | [8] -0.013 | [9] 0.06 | [10] -0.103
